Screening results from PubChem BioAssay.
Rows were chosen to be rich in hits. Some 3% of all compounds tested hit in one or more screens of this group.
Ub-GFP proteasome: inhibits proteasome, raising ubiquitin-GFP reporter fluorescence. Ubiquitin-GFP reporter cells, proteasome inhibition, GFP fluorescence; response scale: untreated = 0%, 10 µM MG-132 = 100%. Potency, µM (titrated, usually from 45.9 µM), for inactives: at the top dose activation (GFP accumulation), most hits filed as activators. 67,000 tested, under 10 active; active means well fitted activation curve with a large enough effect, not every such curve was filed as active; inconclusive means small, poorly fitted or top-dose-only effect, or another doubt; inactive means no such curve, though single readings can be large or run the other way; further: potency means the concentration at half of the fitted maximal effect
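Proteasome block read as GFP accumulation: ubiquitin(G76V)-GFP U2OS cells exposed to compound (2.9 nM–46 uM) for 4 hr at 37 C. Normalization used untreated cells as 0% and 10 uM MG-132 as 100%; concentration-response curves fitted.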
Tau fil binding: binds recombinant human tau filaments; Potency, µM (series often up to 57.1 µM), for the others: at the top dose activity change, negative = inhibition; P10636; recombinant tau filaments, thioflavin S fluorescence, 15 h; filaments grown with octadecylsulfate alongside compound; 71,000 tested, 2% active;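 further: potency means the concentration at half of the fitted maximal effect; on the % scale 0 is the no-effect control and ±100 the full control effect; actives lower thioflavin S fluorescence by blocking filaments or displacing dye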
Target sequence (P10636 whole entry, looked up): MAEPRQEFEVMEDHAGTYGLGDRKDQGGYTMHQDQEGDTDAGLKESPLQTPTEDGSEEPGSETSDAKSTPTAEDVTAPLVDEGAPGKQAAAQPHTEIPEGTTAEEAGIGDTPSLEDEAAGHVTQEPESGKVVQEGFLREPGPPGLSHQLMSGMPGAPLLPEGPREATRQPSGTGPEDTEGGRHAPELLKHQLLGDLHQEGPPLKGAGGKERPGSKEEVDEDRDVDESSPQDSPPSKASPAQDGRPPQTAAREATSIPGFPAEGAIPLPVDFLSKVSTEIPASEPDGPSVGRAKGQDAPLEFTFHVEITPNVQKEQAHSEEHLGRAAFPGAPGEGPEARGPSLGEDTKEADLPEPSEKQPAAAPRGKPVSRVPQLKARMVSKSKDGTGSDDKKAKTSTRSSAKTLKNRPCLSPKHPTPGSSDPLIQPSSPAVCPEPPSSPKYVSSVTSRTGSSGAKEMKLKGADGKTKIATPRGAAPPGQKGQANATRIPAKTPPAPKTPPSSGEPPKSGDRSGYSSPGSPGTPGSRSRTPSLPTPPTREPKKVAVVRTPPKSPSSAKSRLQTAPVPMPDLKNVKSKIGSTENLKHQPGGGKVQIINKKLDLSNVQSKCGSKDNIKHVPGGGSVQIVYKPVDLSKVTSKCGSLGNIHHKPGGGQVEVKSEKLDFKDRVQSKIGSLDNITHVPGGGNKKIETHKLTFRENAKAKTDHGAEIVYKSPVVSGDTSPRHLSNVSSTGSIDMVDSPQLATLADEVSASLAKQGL
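ThS-based fibril read: tau 1 uM final, inducer ODS 30 uM final, 37 C for 15 h, ex 450/em 510 nm.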
Epigenetic mod: epigenetic GFP locus derepression in mouse cells. 68,000 tested, 0.09% active. AID 597. Potency, µM (doses to about 46.1 µM), inactives show top-dose GFP derepression (activation). mouse C127i GFP locus derepression, cytometry, 30 h; further: % of control where 0% means no effect
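Read-out is the number of GFP-positive cells, scored as fluorescent objects 20 to 120 um wide, reflecting derepression of a silenced CMV-GFP reporter in murine C127i cells after 30 h compound exposure at 37 C.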
ERK AVP block: vasopressin-driven ERK pathway inhibition; HEK293-V1b, vasopressin-stimulated pERK AlphaScreen; Potency, µM (highest dose often 57.5 µM), inactives show top-dose activity, negative = inhibition, usual class: inhibitors; 72,000 tested, 0.99% active; AID 995; further: potency means the concentration at half of the fitted maximal effect; on the % scale 0 is the no-effect control and ±100 the full control effect; nearly all actives have a fitted effect of over 55% in size
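qHTS, compounds titrated on V1b-expressing HEK293 cells. Preincubation 30 min at 37C, vasopressin 25 nM for 5 min, lysis 10 min, bead incubation 5 hr at room temperature.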
HBB splicing: modulators of hemoglobin beta chain splicing. HBB splicing reporter cell assay, activation; EGFP reporter with mutant IVS2-654 intron; response scale: normalised to 500 nM splice-correcting PNA. AID 925. 65,000 tested, 0.06% active. Potency, µM (top dose mostly 46.1 µM), for the others: top-dose activation, actives largely listed as activators; further: potency means the concentration at half of the fitted maximal effect; 0% is about no effect
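HeLa cells stably expressing EGFP interrupted by mutant beta-globin intron 2 (IVS2-654), 500/well in 2% FCS. Treated with compound for 2 days at 37C. Splicing correction scored as total well GFP intensity (488 nm excitation, 500-520 nm emission); 500 nM antisense PNA served as control.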
Hsp90 Hop PPI: changes Hsp90-Hop TPR2A binding signal, up or down | AlphaScreen TPR2A-His6 binding biotin-Hsp90 C-terminal peptide | Potency, µM (highest dose often 57 µM), for inactives: at the highest dose activity change, negative = inhibition | 71,000 tested, 0.44% active | AID 595; active means well fitted curve in either direction with a large enough effect; inconclusive means small, poorly fitted or top-dose-only effect, or another doubt; further: potency means the concentration at half of the fitted maximal effect; on the % scale 0 is the no-effect control and ±100 the full control effect
* = called active by the depositor; i = inactive; ? = inconclusive; · = no result given; [ ] = dose if it differs, or a comment. Unless noted, the call rests on the fitted dose curve; in most records, active means well fitted curve in the direction sought with a large enough effect; inconclusive means small, poorly fitted or top-dose-only effect, or another doubt; inactive means no such curve, though single readings can be large; an effect the other way counts as inactive or inconclusive.

SMILES	Ub-GFP proteasome	Tau fil binding	Epigenetic mod	ERK AVP block	HBB splicing	Hsp90 Hop PPI
C=C[C@@]1(C)CC(=O)[C@@]2(O)[C@@]3(C)[C@@H](O)CCC(C)(C)[C@@H]3[C@H](O)[C@H](OC(C)=O)[C@@]2(C)O1	0.3%	?	-1.4%	1.26µM*	·	0.3%
O=C(c1ccco1)N1CCN(C(=O)c2cc(-c3ccccn3)nc3ccc(Cl)cc23)CC1	-2.3%	10µM*	2.1%	-27.4%	-0.5%	-27.9%
Cn1cnc([N+](=O)[O-])c1Sc1nc(N)nc2c1ncn2[C@H]1C[C@H](O)[C@@H](CO)O1	4.3%[9.17 µM]	-0.7%[11.4 µM]	-2.2%[9.22 µM]	15.6%[11.5 µM]	?	2.0%[11 µM]
O=c1c2c3nc4ccccc4nc3n(Cc3ccccc3)c2ncn1Cc1ccco1	0.0%	10µM*	?	-19.1%	-0.1%[57.5 µM]	-3.3%
CC(C)OC(=O)C(C#N)c1nc2ccccc2nc1N1CCCC1 (stereo unspecified)	·	·	-1.3%[20.6 µM]	·	·	·
O=C(Nc1ccccc1-c1nc2ccccc2s1)c1ccco1	0.0%	i	-1.6%	68.5%	-1.1%[9.22 µM]	29.5%
Cc1nc(C)c(C(=O)Nc2nc3c(C)cccc3s2)o1	0.6%	31.6µM*	-2.0%	-1.6%	4.6%[1.84 µM]	-9.9%
CC(C)c1ccc(CNc2ccc(N3CCOCC3)cc2)cc1	-2.1%	25.1µM*	-1.3%	?	·	?
O=c1c(-c2cccc(F)c2)nc2cncnc2n1Cc1ccccc1	-1.2%	20µM*	18.5%[9.22 µM]	-23.2%	0.3%	-13.3%
Cc1cc(C)n2nc(SCc3ncc(-c4ccccc4)o3)nc2n1	-3.2%	6.7%	2.9%	12.5%	7.8%	-2.8%
O=C(COc1ccccc1)N1CCN(c2ncnc3c2cnn3-c2ccccc2)CC1	-2.2%	19.6%	2.3%	25.1µM*	0.1%[57.5 µM]	-0.4%
C[C@H](N)C(=O)OC(C)(C)Cc1ccc(Cl)cc1	-0.4%	-7.3%	-1.1%	10.8%	0.8%	-7.2%
Cn1c(=O)c2ncn(CC(=O)Nc3ccc4c5c(cccc35)CC4)c2n(C)c1=O	-4.5%	12.6µM*	3.2%	-10.3%	2.6%	-8.8%
O=c1c(-c2ccccc2)nc2cnc(Oc3ccccc3)nc2n1C[C@H]1CCCO1	0.6%	-16.2%	2.3%[9.22 µM]	-14.4%	-1.2%	-0.6%
Cc1cc2cc(CNC(=O)c3cccs3)ccc2n1C	3.7%	25.1µM*	0.0%	13.1%	-0.2%	-15.2%
CCn1c(SCC(=O)NCc2ccccc2)nc2ccccc2c1=O	0.1%	9.2%	-1.2%	6.5%	·	2.9%
CCOC(=O)OCC1OC(c2ccccc2)C=CC1Oc1ccc2oc(=O)cc(C)c2c1 (stereo unspecified)	·	·	·	17.5%[11.5 µM]	2.7%[9.22 µM]	·
Cc1cccc2sc(NC(=O)C3CCCO3)nc12 (stereo unspecified)	-0.8%	-4.4%	-2.9%	-8.2%	0.1%	0.8%
Cn1cccc1Cc1nnc(SCC(=O)N2CCc3ccccc32)n1CCc1ccccc1	2.0%	79.8%	3.0%	15.8µM*	-0.5%	-24.1%
Oc1ccccc1-c1nc(N2CCN(Cc3ccccc3)CC2)c2ccccc2n1	4.3%	-5.4%	-2.2%	-9.9%	-5.1%[57.5 µM]	0.3%
Oc1cc(O)c2c(c1)O[C@@H](c1ccc(O)c(O)c1)[C@H](O[C@@]1(c3cc(O)c(O)c(O)c3)Oc3cc(O)cc(O)c3[C@H](O)[C@@H]1O)C2	-1.5%[9.17 µM]	0.4%[11.4 µM]	0.0%[9.22 µM]	-15.3%[11.5 µM]	2.6%[9.22 µM]	?
N#CC(C(=O)OCc1ccccc1)c1nc2ccccc2nc1N1CCOCC1 (stereo unspecified)	1.1%	2µM*	2.1%	5.0%	-1.0%[57.5 µM]	-5.8%
Oc1ccc(CNc2ccc(F)cc2)c2cccnc12	-9.0%	-17.8%	3.8%	4.4%	·	7.94µM*
Cc1nc2cncnc2n(Cc2ccccc2)c1=O	7.7%	-28.1%	2.2%[9.22 µM]	-10.8%	5.6%	-0.3%
CCCC12CN3CC(C)(CN(C1)C31C(=O)Nc3ccc(C)cc31)C2=O (stereo unspecified)	-11.3%	20µM*	-3.2%	-5.8%	-0.2%	-4.6%
SMILES	Ub-GFP proteasome	Tau fil binding	Epigenetic mod	ERK AVP block	HBB splicing	Hsp90 Hop PPI
CCCCC(CC)COC(=O)COc1ccc(Cl)cc1Cl (stereo unspecified)	·	5.3%	·	57.2%	-0.4%	?
O=C(Cn1cnc2c(cnn2-c2ccc(F)cc2)c1=O)N1CCCc2ccccc21	-1.2%	3.8%	1.0%	?	·	1.0%
O=C(Nc1cccc(-c2nc3cc(Cl)ccc3o2)c1)C1CCCO1 (stereo unspecified)	2.5%	34.6%	0.2%	20µM*	0.5%	2.3%
COc1ccc(CNC(=O)C(C#N)c2nc3ccccc3nc2N2CCN(C)CC2)cc1 (stereo unspecified)	6.2%	3.16µM*	2.6%	-9.3%	-1.4%	-8.2%
CCOC(=O)C1CCN(c2ncnc3c2[nH]c2cccc(OC)c23)CC1	4.1%	17.7%	4.3%	-21.3%	0.4%[57.5 µM]	-6.3%
COc1ccc(CNC(=O)C(C#N)c2nc3ccccc3nc2N2CCCC2)cc1 (stereo unspecified)	?	i	?	-10.5%	12.6µM*	-4.7%
CCOC(=O)c1cc(-c2ccco2)nc2c1c(C)nn2-c1ccccc1	-0.1%	10µM*	5.2%	-20.9%	-0.5%	2.6%
Cc1nn(-c2ccccc2)c2nc(-c3ccncc3)cc(C(=O)NCc3ccco3)c12	3.7%	31.6µM*	7.0%	-15.2%	-0.3%[57.5 µM]	4.9%
c1ccc2sc(SCN(C3CCCCC3)C3CCCCC3)nc2c1	-5.8%[9.17 µM]	1.2%[11.4 µM]	3.4%[9.22 µM]	-14.2%[11.5 µM]	2.9%[9.22 µM]	-3.0%[11 µM]
CCC(CC)COC(=O)C(C#N)c1nc2ccccc2nc1N1CCN(CC)CC1 (stereo unspecified)	-3.6%	1.26µM*	2.6%	0.1%	3.7%[1.84 µM]	-16.1%
NCCC1([N+](=O)[O-])CCNCC1	-1.3%[9.17 µM]	-4.1%[11.4 µM]	10.3%[9.22 µM]	4.7%[11.5 µM]	2.9%[9.22 µM]	-2.9%[11 µM]
C=C[C@@]1(C)C=C2CC[C@@H]3[C@](C)(CCC[C@@]3(C)C(=O)O)[C@H]2CC1	-4.9%	6.0%	-4.7%[9.22 µM]	·	·	0.8%
O=C1/C(=C/c2ccccc2)[C@@H](NC2CCCCC2)c2ccccc21	0.4%[9.17 µM]	-2.6%[11.4 µM]	?	-27.2%[11.5 µM]	-0.9%[9.22 µM]	-0.1%[11 µM]
Cn1cnc([N+](=O)[O-])c1SCC(=O)O	-2.0%[9.17 µM]	-5.1%[11.4 µM]	-2.2%[9.22 µM]	-6.2%[11.5 µM]	3.0%[9.22 µM]	-2.7%[11 µM]
O=C(Cn1nnc2c(cnn2-c2ccccc2)c1=O)N1CCN(c2ccccc2F)CC1	0.1%	?	0.0%	10.1%	-0.4%[57.5 µM]	1.1%
Nc1ccc(-c2ccc3ccccc3n2)cc1	·	·	·	-3.8%	·	·
CNC(=O)[C@@H]1O[C@@H](n2cnc3c(N)ncnc32)[C@@H](O)[C@H]1O	-0.3%	-16.4%	-2.2%	-4.0%	1.1%	?
Oc1ccc(CN2CCN(Cc3ccccc3)CC2)c2cccnc12	-3.4%	-24.4%	?	0.2%	·	3.98µM*
C/C(=C\COc1cc(=O)[nH]c2ccccc12)CC[C@@H](O)C(C)(C)O	-6.5%	39.8µM*	2.3%[9.22 µM]	·	·	-2.0%
CCCCC(CC)COC(=O)C(C#N)=C(c1ccccc1)c1ccccc1 (stereo unspecified)	·	31.6µM*	·	33.5%	-1.0%	?
